Only some compounds are listed: those with a hit (about 19% of all), similar ones and a draw of the others.
DT40 TDP1 no CPT = qHTS for Inhibitors of human tyrosyl-DNA phosphodiesterase 1 (TDP1): qHTS in cells in absence of CPT | Potency, µM (series often up to 46.2 µM), for inactives: top-dose activity change, negative = growth inhibition, most hits filed as inhibitors | 420,000 tested, 15% active | AID 686978, 2013 | DT40 Tdp1-/- hTDP1 cells, no CPT, ATP luminescence, 48 h; also: potency is read from the fitted curve at half-maximal effect; nearly all actives have a fitted effect of over 55% in size
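Stably hTDP1-transfected Tdp1-null chicken DT40 cells were treated with library compounds minus camptothecin and grown for at least 48 hr at 37 °C, after which cellular ATP was quantified by luminescence.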
uPA generation = cell surface uPA generation inhibition. cell surface uPA generation assay, qHTS. Potency, µM (highest dose often 38.3 µM), without a hit: at the top dose activity change, negative = inhibition, most hits filed as inhibitors. 330,000 tested, 0.31% active. AID 540303; active = well fitted inhibition curve with a large enough effect; inconclusive = small, poorly fitted or top-dose-only effect; inactive = no such curve, though single readings can be large or run the other way; tested in mouse RAW 264.7 cells; also: potency is read from the fitted curve at half-maximal effect; nearly all actives have a fitted effect of over 55% in size
DT40 TDP1 CPT = DT40-hTDP1 cell growth loss with CPT. chicken DT40 Tdp1-/-;hTDP1 cells + 20 nM CPT, ATP luminescence, 48 h. Potency, µM (top dose mostly 46.2 µM), without a hit: at the top dose activity change, negative = growth inhibition, usual class: inhibitors. 420,000 tested, 12% active; also: potency is read from the fitted curve at half-maximal effect; nearly all actives have a fitted effect of over 55% in size
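Chicken DT40 Tdp1-/- cells stably complemented with human TDP1 were seeded at 400 cells/well in medium containing 20 nM camptothecin, exposed to pin-transferred compounds, and grown at 37 °C for at least 48 hr. Viability was read as ATP luminescence.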
IL1B secr inh = inflammasome signaling inhibition, IL-1 beta readout; AID 743279; activity change, % at 57.5 µM; THP-1 LPS/ATP IL-1B secretion, AlphaLISA, 16 h; active compounds read low; 360,000 tested, 4.7% active; in the data active = activity change below about -50%; inconclusive = mostly about -30% to -49%
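Secreted IL-1B measured by AlphaLISA bead assay after 16 h compound exposure of THP-1 cells; compounds (final up to 57.5 uM) added 1 h before LPS (250 ng/mL) and ATP (1.25 mM) stimulation; lower signal means less secretion.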
HT1080-NT tox = kills 2HG-producing HT-1080-NT fibrosarcoma cells; Potency, µM (titrated, usually from 46.1 µM), without a hit: top-dose activity, negative = less viability, actives largely listed as cytotoxic; HT-1080-NT fibrosarcoma viability, CellTiter-Glo ATP luminescence, 48 h; 360,000 tested, 1.6% active;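 also: NT is the 2HG producing partner of a matched IDH1 knockdown line; potency is read from the fitted curve at half-maximal effect; 0% = DMSO-treated cells and -100% = media-only wells without cells; nearly all actives have a fitted effect of over 55% in size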
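Toxicity toward the 2HG-producing NT line was scored as %Activity, normalised to DMSO and no-cell wells, from CellTiter-Glo luminescence after 48 hours' treatment.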
HT1080 IDH1KD tx = HT-1080 IDH1 knockdown cell toxicity (counter line); HT-1080 IDH1 knockdown viability, ATP luminescence, 48 h; Potency, µM (doses to about 46.1 µM), inactives show at the highest dose activity, negative = toxicity, hits mostly cytotoxic; 360,000 tested, 2% active; AID 686971;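 also: potency is read from the fitted curve at half-maximal effect; 0% = DMSO wells and -100% = cell-free medium wells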
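In this qHTS, HT-1080 cells depleted of IDH1 are exposed for 48 h at 37 °C to compound titrations. Toxicity is scored from CellTiter-Glo luminescence, with DMSO as full viability and medium alone as none.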
* = called active by the depositor; i = inactive; ? = inconclusive; nt = not tested or not shown; [ ] = another dose, or the depositor's remark. Unless noted, calls follow the shape of the dose curve; as a rule, active = well fitted curve in the direction sought with a large enough effect; inconclusive = small, poorly fitted or top-dose-only effect, or another doubt; inactive = no such curve, though single readings can be large; an effect the other way counts as inactive or inconclusive. Unless noted, % is scaled to controls: 0 for no effect and ±100 for the full control effect.

SMILES	DT40 TDP1 no CPT	uPA generation	DT40 TDP1 CPT	IL1B secr inh	HT1080-NT tox	HT1080 IDH1KD tx
CCc1ccccc1NC(=O)c1ccc(CN2CCC(Cc3ccccc3)CC2)cc1	?	-11.2%	?	-79.5*	20.6µM*	?
O=C(CCS(=O)(=O)c1ccccc1)Nc1nc2c(s1)COc1ccccc1-2	4.61µM*	?	4.11µM*	-12.6	-8.2%	-11.5%
Cc1cc(C)cc(OCCCn2c(-c3ccc(Cl)cc3)nc3ccccc3c2=O)c1	-2.9%	nt	-13.2%	nt	nt	nt
Cc1ccc(N2CCN(C(=O)c3nn(C)c4c3CSc3ccccc3-4)CC2C)cc1 (stereo not drawn)	?	nt	23.1µM*	nt	nt	nt
CC1(C(=O)NS(=O)(=O)c2cccc(OC(F)F)c2)CCN1C(=O)c1cccc(F)c1 (stereo not drawn)	-12.6%	nt	-16.0%	24.6	16.2%	4.2%
Cc1cccc(-c2noc(-c3cccnc3NCc3ccccc3Cl)n2)c1	-0.3%	nt	-14.6%	nt	nt	nt
COc1cccc(-c2csc(N3CCN(C(=S)Nc4ccccc4OC)CC3)n2)c1	?	-2.0%	?	-15.0	9.6%	3.9%
CCCCN(C)S(=O)(=O)c1cc(-c2nnc3c4ccccc4c(C)nn23)ccc1C	7.31µM*	nt	3.66µM*	nt	nt	nt
CC1CN(CC(O)COc2ccc(C#N)cc2)CCN1CC(O)COc1ccc(C#N)cc1 (stereo not drawn)	23.1µM*	5.5%	20.6µM*	30.4	5.7%	0.2%
CCOC(=O)N1CCN(C(=O)c2ccc3oc(CCCc4ccccc4)nc3c2)CC1	?	-4.9%	?	-21.7	-1.0%	-17.1%
CCc1ccc(N2CCN(C(=O)c3ccc(OC)c(OC)c3)CC2)cc1	13µM*	-10.2%	?	0.0	9.2%	-3.5%
S=C1NCN(C2CCCCC2)CN1Cc1ccccc1	-4.7%	-5.3%	3.8%	-6.3	24.1%	19.5%
COc1ccc(NC(=O)CN(c2ccc(F)cc2)S(=O)(=O)c2ccccc2)c(OC)c1	?	3.0%	?	50.0	4.2%	7.1%
CCC1CN(C(=O)N2CCC(C(=O)NCCc3ccc(Cl)cc3)CC2)c2ccccc2O1 (stereo not drawn)	14.6µM*	nt	16.4µM*	nt	nt	nt
COc1ccc(/C=C/C(=O)C(C(N)=O)=C2SCCS2)cc1	?	-10.3%	?	?	-10.6%	-25.1%
COc1cc(=O)n2c(c1C(=O)N(C)Cc1nonc1C)CCN(Cc1cccc(Cl)c1)CC2	-12.9%	nt	3.7%[9.04 µM]	nt	nt	nt
CCOC(=O)[C@]12CCCC=C1N(Cc1cccc3ccccc13)C(=O)[C@H](CC(=O)NCCCCc1ccccc1)C2	?	nt	?	-0.6	-24.8%	-12.4%
O=C(COc1ccc(-c2ccccc2)cc1)NNC(=O)NC1CCCCC1	-26.2%	6.5%	-2.5%	2.3	-6.1%	-16.9%
CCN(CC)c1ccc2cc(-c3nc(-c4ccc(OC)cc4)cs3)c(=O)oc2c1	14.6µM*	5.9%	?	82.0	6.7%	9.7%
Cc1ccc(CSc2nc3ccccc3c(=O)n2Cc2ccco2)cc1	?	-4.1%	?	16.2	-17.5%	-13.5%
O=C(Nc1ccc(F)c(Cl)c1)c1ccc2sc([C@@H]3O[C@H](CO)[C@H](O)[C@H](O)[C@H]3O)nc2c1	-10.5%	nt	-6.5%	9.3	3.5%	7.5%
COc1ccc(-n2c(=O)c3c4c(sc3n(CC(=O)Nc3cc(C)[nH]n3)c2=O)CCCC4)c(OC)c1	-20.9%	3.4%	6.5%	-16.6	?	?
O=C(c1ccc(C23CC4CC(CC(C4)C2)C3)o1)N1CCOCC1	23.1µM*	-9.1%	?	-1.3	-18.3%	?
COCc1cc(S(=O)c2ccc(Cl)cc2)nc(C)n1 (stereo not drawn)	2.91µM*	5.01µM*	4.61µM*	-8.7	?	?
CC(C)(C)CC(C)(C)NC(=O)Nc1cccc([N+](=O)[O-])c1	16.4µM*	10µM*	?	-20.8	?	?
SMILES	DT40 TDP1 no CPT	uPA generation	DT40 TDP1 CPT	IL1B secr inh	HT1080-NT tox	HT1080 IDH1KD tx
Cc1ccc([N+](=O)[O-])cc1N=Nc1c(-c2ccc([N+](=O)[O-])cc2)[nH]n(C(N)=S)c1=O	2.91µM*	-17.6%	8.2µM*	?	?	?
Cc1cccc(-c2cc(C(=O)Nc3ccncc3)c3ccccc3n2)c1	?	0.1%	?	?	?	?
Fc1ccc(NC(=S)NCCN2CCOCC2)cc1	5.8%	-1.0%	-1.1%	6.3	-0.8%	5.0%
O=C(O)C(c1ccccc1)C1(O)CC2CCC1C2 (stereo not drawn)	7.7%	-2.6%	0.0%	29.5	18.5%	14.2%
O=C(NCCc1ccccc1)C1(c2cccs2)CCOCC1	-22.9%	nt	-15.3%	nt	nt	nt
COCCCNC(=O)CSc1nc2c(sc3ccccc32)c(=O)n1CCc1ccc(OC)c(OC)c1	5.17µM*	nt	?	nt	nt	nt
c1ccc2c(N3CCNCC3)nc(-c3ccc4c(c3)OCO4)nc2c1	20.6µM*	nt	?	nt	nt	nt
COc1cccc(OCc2nnc(SCC(=O)NCc3ccco3)n2CCc2ccccc2)c1	23.1µM*	-2.1%	16.4µM*	-12.5	-4.4%	-2.0%
COC(=O)c1cn([C@@H]2C[C@@H](C(=O)Nc3cccc(SC)c3)N(C3CCCC3)C2)nn1	-23.6%	nt	3.0%[9.04 µM]	nt	nt	nt
CCC1CN(C(=O)N2CCC(C(=O)NCCN(CC)CC)CC2)c2ccccc2O1 (stereo not drawn)	3.6%	nt	7.3%	nt	nt	nt
COc1ccc(Nc2c([N+](=O)[O-])ccc3c2=NC2(CCCCC2)N=3)cc1	20.6µM*	-12.4%	?	-17.8	-23.3%	-29.5%
CCN(CC)CCNC(=O)C(=O)Nc1cc2c3c(c1)CCC(=O)N3CCC2	10.5%	3.0%	-5.7%	-61.6*	9.0%	3.9%
Cc1ccsc1C(=O)OC(C)C(=O)NC1CCCCC1C (stereo not drawn)	-15.5%	-3.3%	-10.9%	-6.1	-0.9%	-3.0%
CCNC(=S)N1CCc2cc(OC)c(OC)cc2C1COc1ccc(F)cc1 (stereo not drawn)	-4.0%	-5.6%	-2.4%	-61.1*	-13.9%	-14.8%
CCCC(=O)Nc1nnc([C@H]2C[C@H](O)[C@@H](CO)O2)s1	-1.8%	nt	-1.3%	-3.6	29.4%	21.2%
CN(C)c1ccc(CC2CCc3ccccc32)cc1 (stereo not drawn)	-10.1%	nt	?	nt	nt	nt
CCOCCn1c(N2CCCC2)nc2c1c(=O)n(C)c(=O)n2C	?	-4.2%	?	20.5	-3.2%	-0.7%
